These results are taken from the supplement of paper PMC12067926.

A number with no mark means an inactive call.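 The calls were made as follows: active = growth AUC significantly below the DMSO wells by Dunnett test; inactive = the rest.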

The subject of the first assay is Microbacterium 1 (Microbacterium arborescens). Description: relative growth (AUC of 72 h growth curve relative to DMSO control, dAUC) (ratio); higher = more growth (less inhibition), active = hit call of the paper. The note with it: 20 µM. An outline of the steps:
(§1)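 Growth was followed as A600, read hourly for 72 h on a plate reader after brief shaking. Isolates from Icelandic stream sediments and Silwood Park soil, and whole sediment communities, were first grown to carrying capacity in Luria–Bertani medium and then diluted 1:100 into 96-well plates with each chemical at 20 µM (1% DMSO). Relative growth (dAUC) is the spline-integrated area under the curve scaled to the mean of the DMSO controls, and the values are averages of three biological replicates.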
For the compound `CNC(=O)CSP(=S)(OC)OC`, the relative growth is 1.
The same measure, in the same setting: the same measure for `N#CCNC(=O)c1cnccc1C(F)(F)F`: 1.01.
Still for that read-out and setting: the value for `COP(=O)(OC)OC=C(Cl)Cl` was 0.975; that for `CCc1cc(C)cc(CC)c1-c1c(OC(=O)C(C)(C)C)n2n(c1=O)CCOCC2` was 1.03; that for `CCOc1ccc(C(C)(C)COCc2cccc(Oc3ccccc3)c2)cc1` was 1.04.
The same measure, in the same setting: the same measure for `COc1ncc(F)c2nc(S(=O)(=O)Nc3c(F)cccc3F)nn12`: 1.03; for `O=[N+]([O-])c1cc(C(F)(F)F)c(Cl)c([N+](=O)[O-])c1Nc1ncc(C(F)(F)F)cc1Cl`: 0.928.
On to `COP(=S)(OC)Oc1ccc(SC)c(C)c1`, for which the relative growth was 0.99.
On the same count and under the same terms, the value for `CCCCCCCCCCCCNC(=N)N` was 0.881.
Same read-out and setting: the value for `CC(C)NC(=O)N1CC(=O)N(c2cc(Cl)cc(Cl)c2)C1=O` was 0.984; that for `CCCCOC(=O)[C@H](C)Oc1ccc(Oc2ccc(C#N)cc2F)cc1` was 1.04; that for `CCc1cccc(C)c1N(C(=O)CCl)[C@@H](C)COC` was 1.04.
Same read-out and setting: the value for `CC(C1CC1)C(O)(Cn1cncn1)c1ccc(Cl)cc1` (centres undefined) was 0.987; that for `CC(COc1ccc(Oc2ccccc2)cc1)Oc1ccccn1` (centres undefined) was 1.05; that for `CCNc1nc(Cl)nc(NC(C)C)n1` was 1.02.
For the compound `N#C/N=C1\SCCN1Cc1ccc(Cl)nc1`, the relative growth was 1.03.
On the same count and under the same terms, the same measure for `CCCC1COC(Cn2cncn2)(c2ccc(Cl)cc2Cl)O1` (centres undefined): 1.01.
With `COc1cc(C)c(C(=O)c2c(OC)ccc(Br)c2C)c(OC)c1OC`, the relative growth was 1.03.
With `C/C(=N\C#N)N(C)Cc1ccc(Cl)nc1`, the relative growth is 0.997.
The same measure, in the same setting: the same measure for `CCCCN(CCCC)SN(C)C(=O)Oc1cccc2c1OC(C)(C)C2`: 1.01.
The same measure, in the same setting: the same measure for `N#Cc1c(Cl)c(Cl)c(Cl)c(C#N)c1Cl`: 1.06.
On the same count and under the same terms, the value for `Cc1nc(N(C)C)nc(OC(=O)N(C)C)c1C` was 0.988.
`CC(C)CC(C)c1sccc1NC(=O)c1cn(C)nc1C(F)(F)F` (centres undefined): the relative growth was 0.937.
Still for that read-out and setting: the same measure for `Fc1ccc(Oc2ccnc3cc(Cl)cc(Cl)c23)cc1`: 0.999; for `CC1(C)C(C=C(Cl)Cl)C1C(=O)OCc1cccc(Oc2ccccc2)c1` (centres undefined): 0.987; for `Oc1ccccc1-c1ccccc1`: 1.04.
On the same count and under the same terms, the same measure for `CCC(C)c1ccccc1OC(=O)NC` (centres undefined): 1.04; for `CN/C(=N\[N+](=O)[O-])NCc1cnc(Cl)s1`: 0.983.
The same measure, in the same setting: the same measure for `O=C(O)c1nc(Cl)ccc1Cl`: 0.977; for `CC1(C)[C@H](/C=C(\Cl)C(F)(F)F)[C@@H]1C(=O)OC(C#N)c1cccc(Oc2ccccc2)c1` (some centres undefined): 0.995.
As for `O=C(NC(=O)c1c(F)cccc1F)Nc1ccc(OC(F)(F)C(F)OC(F)(F)F)c(Cl)c1` (centres undefined), the relative growth was 1.05.
Still for that read-out and setting: the value for `O=C1C=C(N(Cc2ccc(Cl)nc2)CC(F)F)CO1` was 1.04.
In the case of `O=C(O)COc1ccc(Cl)cc1Cl`, the relative growth was 1.02.
Turning to `COc1ccc(C(=CC(=O)N2CCOCC2)c2ccc(Cl)cc2)cc1OC` (mixture of isomers), the relative growth was 1.03.
Regarding `CCN(CC)c1nc(C)cc(OP(=S)(OC)OC)n1`, the relative growth is 1.03.
The same measure, in the same setting: the same measure for `Oc1ccc(Cl)cc1Cc1cc(Cl)ccc1O`: 0.869.
As for `N#CC(CCc1ccc(Cl)cc1)(Cn1cncn1)c1ccccc1` (centres undefined), the relative growth is 0.909.

In another assay the test system is Neobacillus 1 (Neobacillus soli). The description is as above. The note with it: 20 µM. An outline of the steps: as §1
For the compound `CNC(=O)CSP(=S)(OC)OC`, the relative growth was 0.948.
Still for that read-out and setting: the same measure for `N#CCNC(=O)c1cnccc1C(F)(F)F`: 0.935.
The same measure, in the same setting: the same measure for `COP(=O)(OC)OC=C(Cl)Cl`: 0.893; for `CCc1cc(C)cc(CC)c1-c1c(OC(=O)C(C)(C)C)n2n(c1=O)CCOCC2`: 0.861.
Same read-out and setting: the value for `CCOc1ccc(C(C)(C)COCc2cccc(Oc3ccccc3)c2)cc1` was 0.881; that for `COc1ncc(F)c2nc(S(=O)(=O)Nc3c(F)cccc3F)nn12` was 1.04.
On to `O=[N+]([O-])c1cc(C(F)(F)F)c(Cl)c([N+](=O)[O-])c1Nc1ncc(C(F)(F)F)cc1Cl`, for which the relative growth was 0.169 (active).
Consider `COP(=S)(OC)Oc1ccc(SC)c(C)c1`, for which the relative growth is 0.955.
The same measure, in the same setting: the value for `CCCCCCCCCCCCNC(=N)N` was 0.98.
The same measure, in the same setting: the value for `CC(C)NC(=O)N1CC(=O)N(c2cc(Cl)cc(Cl)c2)C1=O` was 0.961; that for `CCCCOC(=O)[C@H](C)Oc1ccc(Oc2ccc(C#N)cc2F)cc1` was 1.03.
The same measure, in the same setting: the same measure for `CCc1cccc(C)c1N(C(=O)CCl)[C@@H](C)COC`: 0.981; for `CC(C1CC1)C(O)(Cn1cncn1)c1ccc(Cl)cc1` (centres undefined): 0.985.
For the compound `CC(COc1ccc(Oc2ccccc2)cc1)Oc1ccccn1` (centres undefined), the relative growth was 1.09.
The same measure, in the same setting: the value for `CCNc1nc(Cl)nc(NC(C)C)n1` was 1.03; that for `N#C/N=C1\SCCN1Cc1ccc(Cl)nc1` was 1.07.
On the same count and under the same terms, the value for `CCCC1COC(Cn2cncn2)(c2ccc(Cl)cc2Cl)O1` (centres undefined) was 0.88.
Same read-out and setting: the same measure for `COc1cc(C)c(C(=O)c2c(OC)ccc(Br)c2C)c(OC)c1OC`: 1.06; for `C/C(=N\C#N)N(C)Cc1ccc(Cl)nc1`: 0.993.
As to `CCCCN(CCCC)SN(C)C(=O)Oc1cccc2c1OC(C)(C)C2`, the relative growth is 0.952.
On to `N#Cc1c(Cl)c(Cl)c(Cl)c(C#N)c1Cl`, for which the relative growth was 0.966.
On the same count and under the same terms, the same measure for `Cc1nc(N(C)C)nc(OC(=O)N(C)C)c1C`: 0.928; for `CC(C)CC(C)c1sccc1NC(=O)c1cn(C)nc1C(F)(F)F` (centres undefined): 0.924.
`Fc1ccc(Oc2ccnc3cc(Cl)cc(Cl)c23)cc1`: the relative growth is 1.09.
Same read-out and setting: the value for `CC1(C)C(C=C(Cl)Cl)C1C(=O)OCc1cccc(Oc2ccccc2)c1` (centres undefined) was 1.05; that for `Oc1ccccc1-c1ccccc1` was 0.9.
On the same count and under the same terms, the same measure for `CCC(C)c1ccccc1OC(=O)NC` (centres undefined): 1.06.
The same measure, in the same setting: the value for `CN/C(=N\[N+](=O)[O-])NCc1cnc(Cl)s1` was 0.85; that for `O=C(O)c1nc(Cl)ccc1Cl` was 0.968; that for `CC1(C)[C@H](/C=C(\Cl)C(F)(F)F)[C@@H]1C(=O)OC(C#N)c1cccc(Oc2ccccc2)c1` (some centres undefined) was 0.958.
Regarding `O=C(NC(=O)c1c(F)cccc1F)Nc1ccc(OC(F)(F)C(F)OC(F)(F)F)c(Cl)c1` (centres undefined), the relative growth was 0.888.
Still for that read-out and setting: the value for `O=C1C=C(N(Cc2ccc(Cl)nc2)CC(F)F)CO1` was 1.02.
Turning to `O=C(O)COc1ccc(Cl)cc1Cl`, the relative growth is 1.
Same read-out and setting: the same measure for `COc1ccc(C(=CC(=O)N2CCOCC2)c2ccc(Cl)cc2)cc1OC` (mixture of isomers): 1.02; for `CCN(CC)c1nc(C)cc(OP(=S)(OC)OC)n1`: 1.03.
Same read-out and setting: the same measure for `Oc1ccc(Cl)cc1Cc1cc(Cl)ccc1O`: 0.731 (active); for `N#CC(CCc1ccc(Cl)cc1)(Cn1cncn1)c1ccccc1` (centres undefined): 0.905.
